# An excerpt weighted towards active compounds, which were near 9% of everything screened.
# HP1b chromo inh: HP1-beta chromodomain-methylated histone interaction inhibition; P83916; AlphaScreen HP1-beta / biotin-H3K9me3 peptide binding; Potency, µM (top dose mostly 114 µM), actives largely listed as inhibitors; 390,000 compounds, 0.56% hits; also: nearly all actives have a fitted effect of over 70% in size
#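 AlphaScreen: HP1-beta (50 nM) preformed 30 min with biotin-H3(1-18)K9me3 peptide (50 nM) in PBS pH 7.4, 0.01% Tween-20. Compound added for 30 min at RT, then streptavidin donor/nickel chelate acceptor beads (10 ug/mL) for 30 min.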
# BAZ2B block: BAZ2B (human) inhibition. Potency, µM (titrated, usually from 114 µM), usual class: inhibitors. AID 504333. AlphaScreen BAZ2B-H3K14Ac peptide displacement. 360,000 compounds, 4.4% hits; also: nearly all actives have a fitted effect of over 60% in size
#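 Compounds, titrated to a top concentration of 110 uM, were incubated 30 min at room temperature with preformed BAZ2B/acetyl-K14 H3 peptide complex (50 nM each). Proximity signal was measured by AlphaScreen after 20 min with beads.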
# JMJD2A Tudor inh: inhibitors of human JMJD2A Tudor domain; O75164; AlphaScreen JMJD2A-Tudor / H3K4me3 peptide binding; Potency, µM (titrated, usually from 114 µM), hits mostly inhibitors; 390,000 compounds, 4.4% hits; AID 504339; also: nearly all actives have a fitted effect of over 50% in size
# Target sequence (O75164 whole entry, looked up, the tested form may be a part): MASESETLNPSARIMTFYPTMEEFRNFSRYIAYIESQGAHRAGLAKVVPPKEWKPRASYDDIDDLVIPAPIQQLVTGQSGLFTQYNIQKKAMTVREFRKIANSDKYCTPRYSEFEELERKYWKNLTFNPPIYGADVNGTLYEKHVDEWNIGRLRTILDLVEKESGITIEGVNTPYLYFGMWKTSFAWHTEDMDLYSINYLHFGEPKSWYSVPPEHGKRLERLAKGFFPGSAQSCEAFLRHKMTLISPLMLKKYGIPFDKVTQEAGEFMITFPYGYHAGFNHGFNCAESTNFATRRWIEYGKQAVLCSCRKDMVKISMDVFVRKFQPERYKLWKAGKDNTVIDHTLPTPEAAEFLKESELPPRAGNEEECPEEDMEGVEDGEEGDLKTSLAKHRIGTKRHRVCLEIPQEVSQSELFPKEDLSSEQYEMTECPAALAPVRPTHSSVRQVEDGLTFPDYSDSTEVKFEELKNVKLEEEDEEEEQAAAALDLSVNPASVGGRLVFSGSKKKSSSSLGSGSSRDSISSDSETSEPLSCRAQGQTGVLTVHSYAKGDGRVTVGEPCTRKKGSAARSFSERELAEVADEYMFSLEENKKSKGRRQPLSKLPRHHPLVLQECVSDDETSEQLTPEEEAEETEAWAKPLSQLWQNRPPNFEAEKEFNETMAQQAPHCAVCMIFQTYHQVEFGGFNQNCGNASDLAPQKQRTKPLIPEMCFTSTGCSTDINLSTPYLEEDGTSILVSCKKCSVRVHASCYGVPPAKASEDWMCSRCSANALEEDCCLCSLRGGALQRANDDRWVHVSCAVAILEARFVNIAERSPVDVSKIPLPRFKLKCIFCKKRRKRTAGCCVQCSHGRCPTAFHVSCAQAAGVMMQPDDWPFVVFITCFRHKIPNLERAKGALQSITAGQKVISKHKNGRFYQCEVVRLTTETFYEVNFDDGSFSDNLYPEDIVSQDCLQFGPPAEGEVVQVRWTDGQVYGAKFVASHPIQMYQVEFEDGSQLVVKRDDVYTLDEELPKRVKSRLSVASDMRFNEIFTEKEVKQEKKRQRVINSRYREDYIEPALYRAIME
# ALOX12 inh: blocks human arachidonate 12S-lipoxygenase | P18054 | Potency, µM (highest dose often 108 µM), most hits filed as inhibitors | purified 12hLO, xylenol orange hydroperoxide absorbance | 580,000 compounds, 1.1% hits
#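 Purified human 12hLO at 150 nM in 25 mM Hepes, 0.01% Triton X-100, pH 7.0, preincubated 15 min at room temperature with compound. Reaction started with 40 uM arachidonic acid, 30 min at room temperature. Hydroperoxide measured by Fe-xylenol orange, 573/405 nm absorbance ratio.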
# G9a block: G9a (human) methyltransferase inhibition; Q96KQ7; AID 504332; 350,000 compounds, 8.8% hits; Potency, µM (titrated, usually from 102 µM), usual class: inhibitors; G9a H3K9 monomethylation, AlphaScreen, 2 h; also: nearly all actives have a fitted effect of over 75% in size
#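 Readings reflect AlphaScreen signal from monomethyl-H3K9 antibody detection. HMT at 20 nM; substrate b-H3K9 500 nM; cofactor SAM 20 uM; 2 h RT reaction; compounds tested as titrations in qHTS with 15 min preincubation.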
# PLK1 PBD inh: blocks phosphopeptide binding to human PLK1 polo-box domain. Plk1 PBD binding of FITC phosphopeptide, fluorescence polarization. 360,000 compounds, 2.8% hits. Potency, µM, most hits filed as inhibitors. P53350. AID 720504; also: series mostly up to about 57 µM; nearly all actives have a fitted effect of over 65% in size
# Numbers stand for hits; n = inactive; u = inconclusive; x = no result shown; [ ] = another dose, or the depositor's remark. Calls follow the shape of the dose curve; as a rule, active = well fitted curve in the direction sought with a large enough effect; inconclusive = small, poorly fitted or top-dose-only effect, or another doubt; inactive = no such curve, though single readings can be large; an effect the other way counts as inactive or inconclusive.
SMILES,HP1b chromo inh,BAZ2B block,JMJD2A Tudor inh,ALOX12 inh,G9a block,PLK1 PBD inh
Clc1ccc(-c2nc3ccc(Cl)cn3c2Cc2cccc(Cl)c2)cc1,x,x,x,n,x,n
c1ccc(CSc2nnc([C@@H]3CCCN3)o2)cc1,n,50µM,u,n,x,n
Cc1cccc(C(C)C)c1NC(=O)c1c(-c2ccccc2)noc1C,n,n,n,n,n,n
Cc1csc(NC(=O)c2ccc(Cl)cc2[N+](=O)[O-])n1,n,n,n,u,n,u
COc1ccc(C2=NNC(c3ccco3)=Nc3ccc(F)cc32)cc1,n,u,n,n,45µM,n
CCOC(=O)CN1NC2(CCCC(C)C2)NC1=S (stereo not given),n,n,50µM,n,10µM,n
C=CCn1c(C)nnc1SCC(=O)Nc1oc(C)c2c(C)n[nH]c(=O)c12,n,n,n,n,32µM,n
CCN1CCN(CCOCCOc2ccccc2-c2ccccc2)CC1,x,20µM,x,x,7.9µM,x
c1ccc(CCn2nnc3ccccc32)cc1,n,n,n[11.4 µM],n,x,21.2µM
COc1ccc(Nc2nc(-c3cccc(OC)c3O)nc3ccccc23)cc1,n,40µM,u,u,50µM,n
COc1ccc(-c2cc(C(F)(F)F)nc(S(C)(=O)=O)n2)cc1,n,n,n,u,n,u
CC1=NN(c2ccc(Cl)cc2)C(=O)C1C(c1ccccc1O)c1c(C)[nH]n(-c2ccc(Cl)cc2)c1=O (stereo not given),u,35µM,56µM,x,4µM,24µM
Cc1ccc2cccc(SCc3ccc(F)cc3)c2n1,x,x,x,n,x,x
COCCn1c(C)cc(C(=O)CN2C(=O)NC3(CCCCCCC3)C2=O)c1C,n,n,u,n,n,n
Fc1cccc(NC(=S)N2CCn3cccc3C2c2cccnc2)c1 (stereo not given),n,u,n,n,50µM,n
COc1ccc(C(=O)NCCC(=O)N2CCC3(CC2)NCCc2[nH]cnc23)cc1,n,n,u,n,n,27µM
C=CCn1c(SCC(=O)N2CCOCC2)nc2sc3c(c2c1=O)CCCC3,n,n,n,n,n,n
O=C(c1ccc2c(c1)N(Cc1ccc(Cl)cc1)C(=O)c1ccccc1S2=O)N1CCCCC1 (stereo not given),n,n,n,n,n,x
O=C1CCN(C(=O)CSc2ccc(Cl)cc2)N1,n,50µM,u,n,14µM,n
COc1ccc(C(OCC(O)CNC(C)c2ccccc2)c2ccc(OC)cc2)cc1 (stereo not given),n,n,n,u,n,n
O=c1[nH]c(C2CCN(S(=O)(=O)c3ccc([N+](=O)[O-])cc3)CC2)nc2c1nnn2Cc1ccccc1,n,u,n,n,n,n
CCCCSc1nc2sc3c(c2c(=O)[nH]1)CCC3,n,n,n,n,n,n
O=C(CCNC(=O)c1cccs1)NCC1COc2ccccc2O1 (stereo not given),x,x,x,n,x,x
CCC(CO)Oc1cc(NCc2cccc(Cl)c2)c2ncn(C(C)C)c2c1 (stereo not given),u,x,25.1µM,x,x,n
Cc1cnc(CNc2ncnc3ccc(-c4ccccc4Cl)cc23)cn1,x,x,x,n,n[0.501 µM],x
SMILES,HP1b chromo inh,BAZ2B block,JMJD2A Tudor inh,ALOX12 inh,G9a block,PLK1 PBD inh
O=C(Nc1ccc(N2CCOCC2)c(S(=O)(=O)Nc2ccc(Cl)cc2)c1)c1cnccn1,u,u,n,8.9µM,x,5.3µM
Cc1[nH][nH]c(=O)c1C(c1ccc(-c2ccc(Cl)cc2Cl)o1)c1c(C)[nH][nH]c1=O,x,u,x,x,7.08µM,x
C/C(=C\C(=O)c1ccccc1)Nc1ccc(Cl)c(Br)c1,n,x,n[11.4 µM],n,x,27µM
COC(=O)CCN1CCN(S(=O)(=O)c2ccccc2Br)CC1,u,20µM,0.794µM,n,3.55µM,n
CC(C)NC(=O)CNc1ccc(C(F)(F)F)cc1[N+](=O)[O-],n,n,n,n,n,n
Cc1ccc(N2C(=O)CC(Sc3nc(C)cc(C)n3)C2=O)cc1 (stereo not given),n,n,n,n,n,n
CCOC(=O)CN1NC2(CCC(C)CC2)NC1=S (stereo not given),n,u,28µM,u,25µM,n
CCCOc1ccc(C(=O)NNC(=S)NC(=O)c2ccco2)cc1,u,n,n,39.8µM,39.8µM,n
COc1ccc(CC(=O)Nc2ccc(S(=O)(=O)Nc3cc(C)on3)cc2)cc1OC,n,n,n,n,n,n
CCOc1cc(-c2ccc(OC(=O)c3ccc(C)cc3)c(OC)c2)cc(=O)c2c(C)oc(C)c12,n,40µM,u,n,u,x
C/C(=N\NC(=O)c1ccccn1)c1ccc(Cl)cc1,n,u,n,n,x,n

# Screening results as filed in PubChem BioAssay.
